RAD52 inh: RAD52 (human) annealing inhibition; P43351; recombinant RAD52 DNA annealing, FRET fluorescence; inhibition, % at 18.7 µM; actives 0.46% (n = 360,000);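 active means every replicate showing at least 50% inhibition; inconclusive means mean inhibition at least 50% but not in every replicate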
NSD2 HMT inh: inhibitors of human histone methyltransferase NSD2; NSD2 peptide methylation, AlphaScreen, 120 min; inhibition, % at 12.5 µM; actives 0.54% (n = 310,000); in the data active means inhibition above about 50%
CASP6 VEID inh: caspase-6 (human) enzyme inhibition | inhibition, % at 12.5 µM | actives 0.53% (n = 350,000) | purified caspase-6, Z-VEID-R110 cleavage fluorescence | AID 686996;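 active means mean inhibition across replicates at least about 35%, with every replicate also reaching that limit, limit read from the data; inconclusive means only one of the two criteria met; inactive means neither criterion met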;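 further: 0% = median of neutral control wells and 100% = no fluorescence left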
Target sequence (P55212 24-179 limits assumed): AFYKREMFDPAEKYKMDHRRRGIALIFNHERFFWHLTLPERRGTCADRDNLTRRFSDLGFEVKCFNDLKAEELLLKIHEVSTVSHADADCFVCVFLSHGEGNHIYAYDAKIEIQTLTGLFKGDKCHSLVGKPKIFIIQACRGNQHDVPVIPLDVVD
Target sequence (P55212 194-293 limits assumed): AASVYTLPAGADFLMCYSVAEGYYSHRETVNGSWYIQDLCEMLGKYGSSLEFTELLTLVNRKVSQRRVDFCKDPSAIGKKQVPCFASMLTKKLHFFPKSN
RAD54 inh: inhibitors of human RAD54 branch migration | AID 602329 | RAD54 Holliday junction branch migration, FAM/BHQ fluorescence | Q92698 | inhibition, % at 10.4 µM | actives 0.14% (n = 360,000);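 active means mean normalized replicate activity at least 40 and at least half of replicates scoring 40 or more; inconclusive means only one of the two criteria met; inactive means mean below 40 and under half of replicates reaching 40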;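 further: 0% = median of neutral control wells and 100% = median of positive control wells; inhibitors cause a drop in the FAM fluorescence signal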
N-glyco inh: blocks N-linked glycosylation in D54 reporter cells. D54 ERlucT glycosylation luciferase reporter, 24 h; percent of 100 nM tunicamycin response. AID 588692. reporter increase, % at 12.5 µM. actives 0.23% (n = 360,000);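 active means mean luciferase reporter signal, scaled so untreated is 0 and the glycosylation-blocking control 100, at or above a set limit in every replicate; inconclusive means mean reaches the limit but not every replicate does; inactive means mean below the limit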;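 further: luciferase carries N-glycosylation sites so blocking glycosylation raises the light; 0% = median of neutral control wells and 100% = median of 100 nM tunicamycin wells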
* = called active by the depositor; i = inactive; ? = inconclusive; / = no result shown; + = active, no number. Rows were chosen to be rich in hits. Some 1.2% of all compounds tested hit in one or more screens of this group.

SMILES	RAD52 inh	NSD2 HMT inh	CASP6 VEID inh	RAD54 inh	N-glyco inh
COC12CCC3(CC1C(C)(O)C(C)(C)C)[C@H]1Cc4ccc(OC5OC(C(=O)O)[C@@H](O)C(O)[C@H]5O)c5c4[C@@]3(CCN1CC1CC1)C2O5 (some centres not stated)	5	/	0	5	1
CN1C(=O)NC(=O)/C(=C/c2ccc([N+](=O)[O-])s2)C1=O	-44	37	20	-13	1
CC=Cc1ccc2n(c1=O)C[C@H]1[C@H](CO)[C@@H](C(=O)N(C)C)[C@@H]2N1C (mixture of isomers)	-2	/	57*	-1	/
COC12CCC3(CC1C(C)(O)C(C)(C)C)[C@H]1Cc4ccc(O)c5c4[C@@]3(CCN1CC1CC1)C2O5 (some centres not stated)	3	/	4	-6	59*
COCC#Cc1ccc([C@H]2[C@H](CO)N3CCCCN(C(=O)Cc4ccccn4)C[C@@H]23)cc1	-5	/	2	-4	/
NN=C1C(Cl)=C(Cl)C(Cl)=C1Cl	-4	4	97*	/	-1
CN(C)CC#Cc1ccc([C@@H]2[C@@H](CO)N3CCCCN(C(=O)Cc4ccccn4)C[C@H]23)cc1	61*	/	1	-11	/
CN(C)[C@@H]1C(=O)C(C(N)=O)=C(O)[C@@]2(O)C(=O)C3=C(O)c4c(O)ccc(Cl)c4[C@@](C)(O)C3C[C@@H]12 (some centres not stated)	-6	/	44*	3	-8
COC(=O)[C@H]1[C@H](CO)[C@H]2Cn3c(ccc(C4=CCCCC4)c3=O)[C@@H]1N2CC1CCCC1	-3	/	8	6	/
C/C=C/c1ccc(C2[C@@H]3CN(Cc4cocn4)C[C@H]2N3)cc1 (some centres not stated)	56*	/	-1	/	/
CCCN1[C@@H]2Cn3c(ccc(-c4ccc(F)cc4)c3=O)[C@H]1[C@@H](C(=O)OC)[C@@H]2CO	53*	/	0	4	/
CN1C(=O)C(=Cc2ccc(N3CCCCCC3)o2)C(=O)N(C)C1=S	/	4	/	-106	0
CCCCN1C(=O)/C(=C/C=C/c2ccco2)C(=O)NC1=S	i	108*	78*	-16	3
O=C1c2ccccc2-c2cc3ccccc3cc21	-9	-1	3	/	0
C/C=C/c1ccc(C2[C@@H]3CN(Cc4nccs4)C[C@H]2N3)cc1 (some centres not stated)	23	/	2	/	/
Cc1ccc(N2C(=O)NC(=O)/C(=C/C=C/c3ccco3)C2=O)cc1	/	46	/	/	?
O=C1C=C(N2CC2)c2ccccc2C1=O	-31	/	97*	4	4
O=C(O)c1ccccc1-c1ccc(C=C2C(=O)N(c3ccccc3)C(=S)N(c3ccccc3)C2=O)o1	-105	11	37*	-13	-2
COC(=O)[C@@H]1C[C@H]1[C@@H](NP(=O)(c1ccccc1)c1ccccc1)c1ccccc1	5	/	-2	4	32*
CCCNC(=O)N1[C@@H]2Cn3c(ccc(-c4ccccc4OC)c3=O)[C@H]1[C@@H](C(=O)O)[C@@H]2CO	-5	/	1	1	/
CN1C(=O)NC(=O)/C(=C\c2ccc([N+](=O)[O-])o2)C1=O	/	+	/	-7	-1
Cc1cccc(S(=O)(=O)N2[C@@H]3c4ccc(-c5cccc(F)c5)c(=O)n4C[C@H]2[C@H](CO)[C@H]3C(=O)O)c1	-11	/	/	-7	/
COC(=O)[C@H]1C[C@@H]1[C@H](NP(=O)(c1ccccc1)c1ccccc1)c1ccccc1	-5	/	-2	10	1
O=C1NC(=O)N(Cc2ccc(F)cc2)C(=O)/C1=C\C=C\c1ccco1	-151	49	23	-42	?
C=CC1CN2CCC1C[C@@H]2CO (some centres not stated)	6	/	0	/	/
C=C(C)[C@@]12OC3(c4ccccc4)O[C@@H]1C1[C@@H]4O[C@]4(CO)[C@@H](O)[C@]4(O)C(=O)C(C)=C[C@H]4[C@@]1(O3)[C@H](C)[C@H]2OC(=O)/C=C/C=C/c1ccccc1 (some centres not stated)	/	/	/	-1	53*
CN(C)[C@@H]1C(=O)C(C(N)=O)=C(O)[C@@]2(O)C(=O)C3=C(O)c4c(O)cccc4[C@@](C)(O)C3[C@H](O)C12 (some centres not stated)	-14	/	45*	-22	3
O=C(O)[C@@H]1[C@@H](CO)[C@@H]2Cn3c(ccc(-c4cccnc4)c3=O)[C@H]1N2C(=O)Nc1cc(F)ccc1F	1	/	0	-6	/

High-throughput results deposited in PubChem by Broad Institute.
